Only some compounds are listed: those with a hit (about 2.7% of all), similar ones and a draw of the others.
MITF TRPM1 HTS = activators of MITF-driven TRPM1 promoter activity in SK-MEL-5 cells | SK-MEL-5 TRPM1-promoter luciferase, 24 h; % of positive control, neutral wells = 0 | activation, % at 12.5 µM | 300,000 compounds, 0.75% hits;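 active = mean activation of at least 80% with every replicate also reaching 80%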;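 also: 0% = neutral control wells and 100% = parthenolide positive control wells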
CFTR F508del cor = CFTR F508del correction in bronchial cells; CFBE cells, YFP halide quenching; stimulated with forskolin plus potentiator P3; % fluorescence drop versus neutral controls; activity (quench increase), % at 7.58 µM; 350,000 compounds, 0.36% hits; AID 720511;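 active = mean added fluorescence quench of at least 8% versus neutral control, with both replicates also reaching 8%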;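 also: cells transiently co-express mutant CFTR-F508del with the halide-sensitive YFP; corrector assay measuring rescue of mutant channel to the surface after 24 h compound exposure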
INS-1E GSIS act = primary screen for activators of insulin secretion dependent on glucose, INS-1E cells, GLuc reporter luminescence; AID 743287; 370,000 compounds, 0.61% hits; INS-1E GLuc reporter insulin secretion, 2-3 h; activation, % at 16.6 µM;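 active = lowest replicate activation of at least 40%, so every replicate reaches that level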;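 also: 0% = median of neutral control wells and 100% = median of IBMX positive control wells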
Wnt act = activates Wnt/beta-catenin signaling in a reporter cell assay; activation, % at 9.35 µM; activator, plate reader; 300,000 compounds, 1.2% hits; in the data active = activation above about 30%, passing the limit was not always enough;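 also: 0% = neutral control wells and 100% = positive control wells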
HIV Env fusion = inhibitors of HIV Env-mediated cell fusion. inhibition, % at 12.3 µM. 360,000 compounds, 1.1% hits. HeLa-JRFL Env/CEM21 cell fusion, luciferase;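 active = mean replicate inhibition score of at least 50 and every replicate individually at or above 50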;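 also: 0% = plate neutral controls and 100% = maraviroc near 300 nM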
* hit, by the source's call; ? = inconclusive; nt = not tested or not shown; + = active, no number; [ ] = another dose, or the depositor's remark.

SMILES | MITF TRPM1 HTS | CFTR F508del cor | INS-1E GSIS act | Wnt act | HIV Env fusion
CC(C)COC(=O)N(C)C[C@H]1OCc2ccccc2-c2c(n(C)c3ccccc23)C(=O)N([C@H](C)CO)C[C@@H]1C | nt | 0.7 | -1.4 | nt | 61.8*[16.7 µM]
CCOC1=C2[C@H](c3ccccc3)N(S(=O)(=O)c3ccc(C)cc3)[C@H](C(C)C)[C@H]2C(C#N)(C#N)C(C#N)(C#N)C1 | nt | 1.2 | -5.4 | -2.3 | 107.0*
CCn1c(SCC(=O)Nc2cc(C)ccc2C)nc2c(c1=O)SC(C)C2 (stereo not drawn) | -0.3 | 0.9 | 2.0 | -2.5 | 18.1
COCCCNC(=O)N1c2ccccc2Sc2ccccc21 | nt | 0.9 | -4.1 | -0.4 | 4.9
O=C(Nc1nnc(-c2ccc(Cl)cc2)o1)NC1CCCCC1 | 6.4 | nt | 59.0* | nt | nt
CCN(Cc1ccccc1)c1ccc(/C=N/N=C(N)N)cc1 | -63.0 | 9.9* | nt | -6.4 | -1.2
CC(C)C1COS(=O)(=O)NC1CC(=O)SC(C)(C)C (stereo not drawn) | 4.8 | 2.0 | -7.7 | -2.3 | -5.0
CCc1ccc(/C=N/NC(=S)NCCc2ccccc2)cc1 | -9.5 | nt | 40.6* | nt | nt
COc1ccc(-n2nnnc2C(c2ccccc2)N2CCN(C/C=C/c3ccccc3)CC2)cc1 (stereo not drawn) | nt | 10.4* | -7.7 | -2.8 | -15.0
COc1cccc(NC(=O)N2C[C@@H](O)COC[C@@H]3O[C@H](CC(=O)NCCCN4CCOCC4)CC[C@H]32)c1 | nt | -3.2 | -3.2 | nt | nt
CC(C)(C)c1ccc(C(=O)Nc2sc3c(c2C(=O)O)CCC3)cc1 | -65.4 | 0.1 | -18.5 | -4.6 | 80.9*
CCCCCc1ccc(OCCCC[n+]2ccc(C)cc2)c(CCCCC)c1 | -100.3 | ? | 109.4* | -4.7 | 55.2*
C[C@H](CO)N1C[C@H](C)[C@@H](CN(C)CC2CC2)OCCCC[C@H](C)Oc2ccc(NS(=O)(=O)c3ccc(F)cc3)cc2C1=O | nt | 3.0 | 7.7 | nt | 29.8[16.7 µM]
Cc1cc(-c2nc(-c3ccc(C(C)(C)C)cc3)no2)no1 | 100.3* | -1.2 | 5.4 | 2.6 | -74.8
Cc1ccc(CNc2nc(N)c([N+](=O)[O-])c(NCc3ccccc3)n2)cc1 | -4.9 | nt | 126.4* | 0.8 | 5.0
C[C@@H]1CN([C@@H](C)CO)C(=O)c2cc(NC(=O)C3CC3)ccc2O[C@@H]1CN(C)C(=O)Nc1ccccc1 | nt | -0.8 | 24.5 | nt | -17.3[16.7 µM]
CC1=Nc2cc(C(=O)O)ccc2Sc2ccc(Br)cc21 | -14.4 | -3.0 | 12.4 | -2.3 | -8.6
Fc1cccc(Cl)c1-c1nnc2ccc3ccccc3n12 | -9.3 | 1.0 | 5.5 | 19.9 | 7.8
C[C@H]1CN([C@@H](C)CO)C(=O)c2cccc(NC(=O)Nc3cccc4ccccc34)c2O[C@@H]1CN(C)S(C)(=O)=O | nt | 0.3 | -13.7 | nt | -3.7[16.7 µM]
O=C(CSc1ccc2c(c1)OCCO2)Nc1ccc2c(c1)OCO2 | 8.2 | nt | nt | -1.9 | nt
COC(=O)Cn1c(C)nc2c(sc3nc(C)cc(C)c32)c1=O | 90.9* | nt | nt | nt | nt
O=C(Nc1ccc(NC(=O)c2cccs2)cc1Cl)c1ccco1 | 60.5 | 0.4 | 13.0 | 45.8* | -38.0
CCOC(=O)c1c(-c2ccc(C)o2)csc1NC(=O)CSc1nnc(C)s1 | 12.3 | nt | nt | -9.7 | 1.7
COc1ccc(-c2cc(-c3ccco3)[nH]c(=O)c2C#N)cc1OC | 2.5 | 3.1 | 52.2* | -0.1 | -5.3
NC(COCc1ccccc1)c1csc(Nc2ccccn2)n1 (stereo not drawn) | nt | 1.4 | -10.0 | 0.7 | 17.8
SMILES | MITF TRPM1 HTS | CFTR F508del cor | INS-1E GSIS act | Wnt act | HIV Env fusion
COc1ccc(Cn2c(C3CC3)nc3ccc(NC(=O)C4CC4)cc3c2=O)cc1 | 118.3* | nt | nt | 17.2 | -333.3
CN(C)C(=O)c1cccc(-c2ccc([C@H]3[C@@H](CO)N(C(=O)C4CCCC4)[C@H]3C#N)cc2)c1 | nt | -3.5 | -14.4 | nt | nt
O=C(Nc1cccc(-c2nc3ccccc3s2)c1)c1cc(-n2cnnc2)ccc1Cl | 37.7 | nt | nt | nt | nt
C[C@H]1CN([C@@H](C)CO)S(=O)(=O)c2ccc(-c3ccc(F)cc3)cc2O[C@H]1CN(C)Cc1cccc(F)c1 | nt | 4.6 | -17.5 | nt | 61.7*[16.7 µM]
O=C(CSCc1ccccc1)Nc1ccc2c(c1)OCO2 | 67.9 | nt | nt | nt | nt
Cc1cc(Cl)c(S(=O)(=O)N2CCCC2)cc1OCC(=O)NC1CCCCC1 | -15.5 | nt | nt | -4.8 | 78.0*
COc1ccc(C(=O)Cc2cc3ccccc3oc2=O)cc1 | 121.2* | -2.1 | 2.4 | 10.4 | -32.2
COc1ccc(CCN(C)C(=O)Cn2c(=O)oc3ccccc32)cc1OC | -1.8 | 1.3 | 69.8* | -3.0 | -3.9
Cc1ccc(-c2ccc(C3[C@@H]4CN(C(=O)Nc5ccc(C(F)(F)F)cc5)C[C@H]3N4)cc2)cc1 (stereo partly drawn) | nt | -6.0 | + | nt | nt
O=C(CSc1ccccc1F)Nc1ccc2c(c1)OCO2 | 98.7* | -2.3 | -1.9 | 5.2 | -44.9
CO[C@@H]1CN(C)C(=O)c2ccc(NC(=O)C3CCCC3)cc2OC[C@H](C)N(CC2CC2)C[C@@H]1C | nt | 0.0 | -1.7 | nt | nt
OC(CNCCc1ccc(C(F)(F)F)cc1)COC(c1ccccc1)c1ccccc1 (stereo not drawn) | -2.6 | 3.4 | 364.9* | -2.5 | 32.0
C[C@@H]1CN([C@H](C)CO)S(=O)(=O)c2ccc(-c3ccccc3F)cc2O[C@H]1CN(C)C | nt | -0.2 | 14.4 | nt | -13.9[16.7 µM]
S=C(Nc1ccccc1)Nc1ccc2cn[nH]c2c1 | 37.6 | 2.9 | -21.3 | 32.6* | -13.1
Fc1ccc2c(-c3cccc(C(F)(F)F)c3)c(-c3ccccc3)ncc2c1 | -2.3 | -0.9 | -22.6 | -0.5 | 69.4*
CS(=O)(=O)N1[C@H](C#N)[C@@H](c2ccc(C#Cc3cccc(F)c3)cc2)[C@H]1CO | nt | -1.4 | -15.8 | nt | -9.1[16.7 µM]
Clc1ccccc1OCc1nc(-c2ccccn2)no1 | 24.1 | nt | nt | 39.0* | -239.0
O=C(NC1CCCCC1)C(c1cccnc1)N(C(=O)CCl)c1ccc(F)cc1 (stereo not drawn) | -86.0 | 0.8 | 13.4 | -1.6 | nt
O=C(NC1CCCC1)N1CC(=O)N2[C@@H](CO)[C@H](c3ccc(/C=C/c4ccccc4)cc3)[C@@H]2C1 | nt | 2.0 | -21.3 | nt | nt
COc1ccc(-c2noc(CCC(=O)O)n2)cc1 | 4.2 | nt | -0.9 | 0.9 | -9.6
Cc1cccc(C(=O)OCC(=O)c2c(N)n(CC(C)C)c(=O)n(C)c2=O)c1O | -4.9 | -6.4 | -3.7 | -2.9 | 60.1*
Cc1cc(C(=O)CSc2ncccn2)c(C)n1Cc1ccco1 | 33.1 | -2.0 | 11.9 | 20.1 | -43.0

Assay outcomes: PubChem BioAssay, Broad Institute
